Experimental data reported in PubChem BioAssay AID602429 (Sanford-Burnham Center for Chemical Genomics, 2012).
About 1,200 (0.33%) of roughly 360,000 compounds were called active. No stated cut-off is given here; in the data, active means inhibition above about 37%; inactive means the rest. This excerpt belongs to a sample that is enriched for actives.

target: Small ubiquitin-related modifier 1 (Homo sapiens) (UniProt P63165); assay: modulators of SUMO1 protein-protein interactions, primary screen, biochemical, uHTS (AID 602429); settings: SUMO1 binding to a labelled peptide, TR-FRET, 1 h; at 20 µM; hits give high values
Sequence (P63165 whole entry, looked up): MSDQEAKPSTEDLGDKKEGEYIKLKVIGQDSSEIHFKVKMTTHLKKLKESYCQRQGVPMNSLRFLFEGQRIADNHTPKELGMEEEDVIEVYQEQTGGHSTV

SMILES | inhibition
COc1ccc(N2C(=O)/C(=C/c3ccco3)C(=O)NC2=S)cc1 | 88.7% (active)
COC(=O)C1=C(c2cc3ccccc3s2)C[C@@H]2CC[C@H]1N2C(=O)NCc1cccc2ccccc12 | 5.43% (inactive)
C[C@H]1CN([C@@H](C)CO)C(=O)CCCn2nncc2CO[C@H]1CN(C)C(=O)Oc1cccc2ccccc12 | 0.0734% (inactive)
CC(=O)N(C1=NCCCS1)c1ccccc1F | -2.29% (inactive)
CCCCCn1c(=O)c(C(=O)Nc2c(C)n(C)n(-c3ccccc3)c2=O)c(O)c2ccccc21 | 4.99% (inactive)
Cc1nn(Cc2ccccc2Cl)c(Cl)c1C(=O)OC(C(=O)NC(N)=O)C(C)C (stereo not given) | -1.52% (inactive)
O=C1NC(=O)C(CCOc2ccccc2)(CCc2ccccc2)C(=O)N1 | -4.22% (inactive)
COc1cccc(N2C(=O)NC(=O)/C(=C\c3ccc([N+](=O)[O-])s3)C2=O)c1 | 38.1% (active)
C=C(C)C1(CCCC)C(=O)NC(=S)NC1=O | 6.06% (inactive)
CCCn1c(C(=O)c2ccccc2OC)nc2ccccc21 | -1.49% (inactive)
